Laboratory results: PubChem BioAssay AID1159580 (chemical genetic matrix, 2015)
The whole screen tested about 5,500 compounds, of which about 2,000 (36%) were called active. Roughly 18% stayed inconclusive and do not appear here. No stated cut-off is given here; in the data, active means normalized growth mostly below about 0.91 (no sharp cut-off); inconclusive means no clear call, values can overlap the other calls; inactive means mostly above about 0.92. Some of the results follow.

Assay: chemical genetic growth profiling, strain panel (AID 1159580);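 further: tested at 20 µM; growth read once vehicle control cultures reached saturation at 30 °C; 1 = growth at the plate median or of vehicle wells; lower values mean less growth of the strain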
Conditions: S. cerevisiae deletion strains, growth OD

Measured: normalized growth

O=c1[nH]c2cc([N+](=O)[O-])c([N+](=O)[O-])cc2[nH]c1=O
inactive: locus YAL013W, strain DEP1, active compounds read low 0.998 | locus YAL040C, strain CLN3, active compounds read low 1.03 | locus YCL061C, strain MRC1 (second series), active compounds read low 1 | locus YDR363W, strain ESC2, active compounds read low 0.986 | locus YER002W, strain NOP16, active compounds read low 0.996 | locus YGR078C, strain PAC10, active compounds read low 1 | locus YGR229C, strain SMI1, active compounds read low 0.977 | locus YJR075W, strain HOC1, active compounds read low 0.987 | locus YMR263W, strain SAP30, active compounds read low 1 | locus YNL128W, strain TEP1, active compounds read low 1.01 | locus YNL153C, strain GIM3, active compounds read low 1.01 | locus YNL175C, strain NOP13, active compounds read low 1.01 | locus YNL197C, strain WHI3, active compounds read low 0.989 | locus YNL224C, strain SQS1, active compounds read low 0.989 | locus YNL322C, strain KRE1, active compounds read low 0.986 | locus YOR083W, strain WHI5 (second series), active compounds read low 0.969 | locus YPL055C, strain LGE1, active compounds read low 0.988 | locus YPL241C, strain CIN2, active compounds read low 1
